Data reported in PubChem BioAssay (EPA / NIEHS).
Records with an inconclusive call do not appear. Activity calls are given as the source filed them. How the source made its calls, unless noted: active means hit-call score of the fitted dose curve at least 0.9, where 1 is the maximum; inconclusive means response in the unintended direction; inactive means score below 0.9.

Key:
[1] = target: human Retinoic Acid Receptor gamma (RARg), RARG (gene 5916) (UniProt P13631); test: ATG_RARg_TRANS: Attagene TRANS-FACTORIAL HepG2 Assay for human Retinoic Acid Receptor gamma (RARg) (AID 2283009)
human Retinoic Acid Receptor gamma (RARg), RARG (gene 5916), sequence (P13631 whole entry, looked up, the tested form may be a part): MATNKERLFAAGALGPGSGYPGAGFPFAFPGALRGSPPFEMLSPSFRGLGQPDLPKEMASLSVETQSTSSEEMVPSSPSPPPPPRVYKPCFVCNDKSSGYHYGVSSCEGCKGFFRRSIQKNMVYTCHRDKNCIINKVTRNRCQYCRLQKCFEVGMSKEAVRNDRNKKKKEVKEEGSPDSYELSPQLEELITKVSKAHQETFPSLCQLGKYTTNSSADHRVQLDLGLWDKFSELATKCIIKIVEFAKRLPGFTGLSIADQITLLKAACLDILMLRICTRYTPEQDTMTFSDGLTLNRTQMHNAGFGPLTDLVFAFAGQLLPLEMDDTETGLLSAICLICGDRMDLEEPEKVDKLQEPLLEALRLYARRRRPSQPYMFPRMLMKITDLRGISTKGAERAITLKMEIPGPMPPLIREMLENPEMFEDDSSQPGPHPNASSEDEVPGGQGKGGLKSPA
Summary of the method: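 Readout: reporter transcript levels via RT-PCR, 6-FAM primer-extension labelling, HpaI digestion and capillary electrophoresis. Cells: HepG2 carrying transfected RARg-GAL4 chimera plus UAS reporter set. Dosing 24 h; DMSO negative control.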

[2] = target: Estrogen receptor beta (Homo sapiens) (UniProt Q92731); test: OT_ER_ERbERb_0480: Odyssey Thera (OT) 8-hour HEK293T Protein-Complementation Assay for Estrogen Receptor-beta/-beta Homodimer (AID 2283357);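 further: active means signal gain over DMSO baseline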
Estrogen receptor beta (Homo sapiens), sequence (Q92731 whole entry, looked up, the tested form may be a part): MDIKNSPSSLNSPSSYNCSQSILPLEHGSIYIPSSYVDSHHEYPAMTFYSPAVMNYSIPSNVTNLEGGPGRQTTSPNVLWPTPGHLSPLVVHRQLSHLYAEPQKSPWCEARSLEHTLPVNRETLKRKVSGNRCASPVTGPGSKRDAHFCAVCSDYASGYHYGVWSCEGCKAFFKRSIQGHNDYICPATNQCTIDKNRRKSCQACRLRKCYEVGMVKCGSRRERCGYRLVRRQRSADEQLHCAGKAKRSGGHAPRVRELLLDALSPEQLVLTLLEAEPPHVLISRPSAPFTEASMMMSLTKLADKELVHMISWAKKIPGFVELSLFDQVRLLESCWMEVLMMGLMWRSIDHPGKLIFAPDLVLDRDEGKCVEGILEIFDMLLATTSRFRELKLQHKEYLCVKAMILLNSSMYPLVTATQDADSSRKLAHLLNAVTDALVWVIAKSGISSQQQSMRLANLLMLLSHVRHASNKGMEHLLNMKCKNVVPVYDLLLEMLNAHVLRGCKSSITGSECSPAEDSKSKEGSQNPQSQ
Summary of the method: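 Homodimerization of ER-beta LBD measured by protein-fragment complementation in HEK293T; 8 h dosing; fixed, Draq5 counterstain; fluorescence intensity gain over DMSO baseline, positive fitting direction; laser scanning cytometry.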

[3] = target: Estrogen receptor beta (Homo sapiens) (UniProt Q92731); test: OT_ER_ERbERb_1440: Odyssey Thera (OT) 24-hour HEK293T Protein-Complementation Assay for Estrogen Receptor-beta/-beta Homodimer (AID 2283380);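 further: scored as signal increase over DMSO baseline for both agonists and antagonists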
Summary of the method: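 HEK293T cells stably expressing ER beta LBD (aa 310-547) homodimer fragment-complementation reporter, dosed 24 h. Cells formaldehyde-fixed, Draq5-stained; gain in nuclear (agonist) or nuclear plus cytoplasmic (antagonist) fluorescence versus DMSO read by laser scanning cytometry.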

[4] = ACEA_AR_agonist_AUC_viability: ACEA Biosciences xCELLigence Real-Time Cell Analysis on Androgen Receptor Agonism for Viability (AID 2283775)
Summary of the method: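 Viability endpoint from xCELLigence impedance in 22Rv1 prostate cells at 80 h. Eight-point series, 100 uM maximum final.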

[5] = ACEA_AR_antagonist_AUC_viability: ACEA Biosciences xCELLigence Real-Time Cell Analysis on Androgen Receptor Antagonism for Viability (AID 2283776);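 further: 22Rv1 human prostate cancer cells growing on impedance electrode plates; area under impedance growth curve at 80 h after dosing as viability; hits lower the growth signal relative to DMSO meaning cytotoxicity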
Summary of the method: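 Viability endpoint from label-free cell-index monitoring: 22Rv1 cultures treated with an eight-point 1:4 dilution series starting at 100 uM final, AUC at 80 h fitted against DMSO.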

[6] = CCTE_Harrill_HTTr_CellCount_MCF7: CCTE's Cell Proliferation Assessment for the High-Throughput Transcriptomics (HTTr) Platform, Harrill Lab (AID 2284012);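 further: count of Hoechst-stained nuclei per well by high-content imaging in MCF-7 cells; cells exposed to compound for six hours; intended direction is loss of nuclei count meaning fewer cells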
Summary of the method: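 Readout: Hoechst nuclear count by high-content imaging. MCF-7, 8-point dilution series, 6 h exposure. Bidirectional fit vs DMSO baseline.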

[7] = target: Nuclear receptor subfamily 4 group A member 2 (Homo sapiens) (UniProt P43354); test: ATG_NURR1_TRANS: Attagene TRANS-FACTORIAL HepG2 Assay for human Nuclear Receptor Related Protein 1 (NURR1) (AID 2282985); settings: HepG2 Attagene TRANS reporter, mRNA readout
Nuclear receptor subfamily 4 group A member 2 (Homo sapiens), sequence (P43354 whole entry, looked up, the tested form may be a part): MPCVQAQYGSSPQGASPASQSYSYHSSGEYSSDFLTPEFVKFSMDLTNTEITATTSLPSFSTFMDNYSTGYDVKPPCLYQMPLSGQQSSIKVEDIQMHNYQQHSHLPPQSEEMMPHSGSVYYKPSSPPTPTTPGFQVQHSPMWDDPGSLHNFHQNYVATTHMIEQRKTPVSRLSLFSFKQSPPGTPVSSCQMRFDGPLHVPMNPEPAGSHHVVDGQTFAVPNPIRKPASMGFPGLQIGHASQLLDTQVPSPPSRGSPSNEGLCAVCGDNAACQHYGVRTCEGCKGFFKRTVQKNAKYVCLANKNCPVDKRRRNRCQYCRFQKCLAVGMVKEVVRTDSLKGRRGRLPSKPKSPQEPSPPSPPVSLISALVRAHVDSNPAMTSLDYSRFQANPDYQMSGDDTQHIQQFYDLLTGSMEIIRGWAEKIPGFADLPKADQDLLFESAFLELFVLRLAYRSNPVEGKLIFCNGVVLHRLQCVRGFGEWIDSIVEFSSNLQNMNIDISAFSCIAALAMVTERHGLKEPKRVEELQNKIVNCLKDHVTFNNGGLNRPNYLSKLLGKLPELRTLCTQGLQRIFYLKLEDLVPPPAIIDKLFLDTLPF
Summary of the method: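 Read-out: reporter mRNA induction by RT-PCR plus capillary electrophoresis with fluorescence detection, after 24 h dosing of transfected HepG2 cells. Exogenous NR-Gal4 chimera activity drives GAL4-UAS reporter; activity fitted upward versus DMSO.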

[8] = ATG_ERE_CIS: Attagene CIS-FACTORIAL HepG2 Assay for Estrogen Response Element (ERE) (AID 2282940; active means hit-call score of the fitted dose curve at least 0.9, where 1 is the maximum; inactive means score below 0.9); settings: HepG2 ERE cis-reporter, Attagene RNA transcript; actives raise or lower the signal
Summary of the method: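 Measuring endogenous transcription factor output, the assay doses transfected HepG2 cells for 24 hours and quantifies reporter transcripts by fluorescent RT-PCR and capillary electrophoresis, with DMSO as baseline.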

[9] = target: human Retinoic Acid Receptor beta (RARb), RARB (gene 5915) (UniProt P10826); test: ATG_RARb_TRANS: Attagene TRANS-FACTORIAL HepG2 Assay for human Retinoic Acid Receptor beta (AID 2283004)
human Retinoic Acid Receptor beta (RARb), RARB (gene 5915), sequence (P10826 whole entry, looked up, the tested form may be a part): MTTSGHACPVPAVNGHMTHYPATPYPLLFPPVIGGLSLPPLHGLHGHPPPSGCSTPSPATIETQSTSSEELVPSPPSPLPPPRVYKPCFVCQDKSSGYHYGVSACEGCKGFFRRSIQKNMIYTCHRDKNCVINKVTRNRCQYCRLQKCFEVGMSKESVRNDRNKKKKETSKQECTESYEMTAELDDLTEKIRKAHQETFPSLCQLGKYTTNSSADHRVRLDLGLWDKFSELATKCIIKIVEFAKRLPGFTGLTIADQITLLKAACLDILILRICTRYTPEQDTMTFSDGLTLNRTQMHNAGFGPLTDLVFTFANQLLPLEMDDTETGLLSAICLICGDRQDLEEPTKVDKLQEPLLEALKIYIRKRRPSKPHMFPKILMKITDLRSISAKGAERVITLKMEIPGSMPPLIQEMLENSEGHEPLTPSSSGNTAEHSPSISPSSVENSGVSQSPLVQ
Summary of the method: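 Fluorescent capillary-electrophoresis detection of GAL4-UAS reporter mRNA defines the endpoint, with induction over DMSO-treated wells scored as activity. Transiently transfected human hepatoma HepG2 cells expressing exogenous NR–Gal4 proteins are exposed to test chemicals for 24 h.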

[10] = target: Retinoic acid receptor RXR-alpha (Homo sapiens) (UniProt P19793); test: OT_NURR1_NURR1RXRa_1440: Odyssey Thera (OT) 24-hour HEK293T Protein Complementation Assay for Nurr1/retinoid X receptor (RXR) (AID 2283386)
Retinoic acid receptor RXR-alpha (Homo sapiens), sequence (P19793 whole entry, looked up, the tested form may be a part): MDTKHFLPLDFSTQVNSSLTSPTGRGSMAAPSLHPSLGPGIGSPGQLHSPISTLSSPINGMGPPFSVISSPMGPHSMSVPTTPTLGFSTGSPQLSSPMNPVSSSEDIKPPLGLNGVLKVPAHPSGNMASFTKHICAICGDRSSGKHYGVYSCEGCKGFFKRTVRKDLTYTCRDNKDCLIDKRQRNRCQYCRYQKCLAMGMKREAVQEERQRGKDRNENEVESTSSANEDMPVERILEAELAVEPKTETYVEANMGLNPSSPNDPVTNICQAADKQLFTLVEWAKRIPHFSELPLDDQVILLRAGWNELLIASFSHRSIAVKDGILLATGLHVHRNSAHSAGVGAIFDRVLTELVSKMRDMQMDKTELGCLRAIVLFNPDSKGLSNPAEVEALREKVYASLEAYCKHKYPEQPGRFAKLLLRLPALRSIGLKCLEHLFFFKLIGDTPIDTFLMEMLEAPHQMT
Summary of the method: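 Fluorescence PCA read-out; HEK293T; 24 h post-dose; bait/prey fused to reporter fragments; gain-of-signal fit vs DMSO negative control.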

[11] = target: Peroxisome proliferator-activated receptor gamma (Homo sapiens) (UniProt P37231); test: OT_PPARg_PPARgSRC1_0480: Odyssey Thera (OT) 8-hour Protein-Complementation Assay for Peroxisome Proliferator-activated Receptor Gamma / SRC-1 Co-activator (AID 2283387);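 further: nuclear to cytoplasmic split Venus YFP fluorescence ratio reporting PPARg SRC-1 interaction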
Peroxisome proliferator-activated receptor gamma (Homo sapiens), sequence (P37231 whole entry, looked up, the tested form may be a part): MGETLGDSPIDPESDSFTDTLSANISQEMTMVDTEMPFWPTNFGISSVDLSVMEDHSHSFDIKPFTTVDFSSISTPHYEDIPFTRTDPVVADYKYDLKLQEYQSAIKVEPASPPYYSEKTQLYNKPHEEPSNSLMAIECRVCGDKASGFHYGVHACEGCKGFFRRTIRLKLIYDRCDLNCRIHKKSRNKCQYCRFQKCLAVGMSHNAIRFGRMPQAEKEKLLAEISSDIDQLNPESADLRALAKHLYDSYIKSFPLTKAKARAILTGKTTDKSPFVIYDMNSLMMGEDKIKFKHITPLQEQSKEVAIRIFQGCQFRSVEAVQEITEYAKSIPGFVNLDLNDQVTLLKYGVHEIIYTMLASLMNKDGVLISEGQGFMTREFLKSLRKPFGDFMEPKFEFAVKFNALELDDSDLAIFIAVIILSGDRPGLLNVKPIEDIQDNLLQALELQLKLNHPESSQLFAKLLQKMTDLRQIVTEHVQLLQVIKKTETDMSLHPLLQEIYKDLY
Summary of the method: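 Split-YFP (IFP1/IFP2) PPARg/SRC-1 reporter, HEK293T, 37 °C, 5% CO2; 8 h compound; formaldehyde fix + Draq5; high-content imaging, N/C ratio, ≥350 cells/image, positive direction vs DMSO.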

[12] = target: Peroxisome proliferator-activated receptor gamma (Homo sapiens) (UniProt P37231); test: OT_PPARg_PPARgSRC1_1440: Odyssey Thera (OT) 24-hour Protein-Complementation Assay for Peroxisome Proliferator-activated Receptor Gamma/ SRC-1 Co-activator (AID 2283388);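 further: nuclear to cytoplasmic ratio of reconstituted Venus YFP fluorescence in fixed imaged cells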
Summary of the method: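 Cells carrying the PPARg/SRC-1 fragment-complementation reporter receive compound for 24 hours, are fixed and counterstained with Draq5, then imaged. Increased nuclear relative to cytoplasmic YFP fluorescence above DMSO baseline indicates binding activity.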

[13] = read-out: Pselectin, SELP (gene 6403); test: BSK_4H_Pselectin: BioMAP Diversity Plus: 4H Assay for Pselectin Biomarker Activity (AID 2283026; active means hit-call score of the fitted dose curve at least 0.9, where 1 is the maximum; inactive means score below 0.9); settings: primary human endothelial cells (HUVEC); actives raise or lower the signal
Summary of the method: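 HUVEC, 24 h chemical exposure; P-selectin read by ELISA. Bidirectional curve fit vs DMSO baseline; gain or loss of signal scored.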

[14] = read-out: Macrophage colony-stimulating factor (MCSF), CSF1 (gene 1435); test: BSK_CASM3C_MCSF: BioMAP Diversity Plus: CASM3C Assay for Macrophage colony-stimulating factor (MCSF) Biomarker Activity (AID 2283044; active means hit-call score of the fitted dose curve at least 0.9, where 1 is the maximum; inactive means score below 0.9;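 further: M-CSF protein amount quantified by ELISA after 24 h exposure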); settings: primary human coronary artery smooth muscle cells; actives raise or lower the signal
[15] = read-out: Low-density lipoprotein receptor (LDLR), LDLR (gene 3949); test: BSK_CASM3C_LDLR: BioMAP Diversity Plus: CASM3C Assay for Low-density lipoprotein receptor (LDLR) Biomarker Activity (AID 2283045; active means hit-call score of the fitted dose curve at least 0.9, where 1 is the maximum; inactive means score below 0.9;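 further: LDLR protein level on the cell surface quantified by ELISA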); settings: primary human coronary artery smooth muscle cells; actives raise or lower the signal
[16] = read-out: serum amyloid A (SAA), SAA1 (gene 6288); test: BSK_CASM3C_SAA: BioMAP Diversity Plus: CASM3C Assay for serum amyloid A (SAA) Biomarker Activity (AID 2283049; active means hit-call score of the fitted dose curve at least 0.9, where 1 is the maximum; inactive means score below 0.9;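 further: SAA protein level quantified by ELISA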); settings: primary human coronary artery smooth muscle cells; actives raise or lower the signal
[17] = read-out: Interferon-gamma inducible Protein 10 (IP10), CXCL10 (gene 3627); test: BSK_hDFCGF_IP10: BioMAP Diversity Plus: hDFCGF Assay for Interferon-gamma inducible Protein 10 (IP10) Biomarker Activity (AID 2283053; active means hit-call score of the fitted dose curve at least 0.9, where 1 is the maximum; inactive means score below 0.9); settings: primary human foreskin fibroblasts; actives raise or lower the signal
Summary of the method: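 ELISA read-out of IP-10 (CXCL10) from primary human skin fibroblasts, 24 h after compound addition. Gain or loss of signal versus DMSO baseline, bidirectional curve fitting.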

[18] = read-out: Vascular cell adhesion molecule 1 (VCAM1), VCAM1 (gene 7412); test: BSK_CASM3C_VCAM1: BioMAP Diversity Plus: CASM3C Assay for Vascular cell adhesion molecule 1 (VCAM1) Biomarker Activity (AID 2283055; active means hit-call score of the fitted dose curve at least 0.9, where 1 is the maximum; inactive means score below 0.9;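 further: VCAM-1 protein level quantified by ELISA on the cells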); settings: primary human coronary artery smooth muscle cells; actives raise or lower the signal
[19] = read-out: Monokine induced gamma interferon (MIG), CXCL9 (gene 4283); test: BSK_hDFCGF_MIG: BioMAP Diversity Plus: hDFCGF Assay for Monokine induced gamma interferon (MIG) Biomarker Activity (AID 2283063; active means hit-call score of the fitted dose curve at least 0.9, where 1 is the maximum; inactive means score below 0.9); settings: primary human foreskin fibroblasts; actives raise or lower the signal
Summary of the method: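 Endpoint derived by bidirectional fitting relative to DMSO; MIG quantified via ELISA in primary human foreskin fibroblasts harvested 24 h after dosing.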

[20] = target: Steroid hormone receptor ERR1 (Homo sapiens) (UniProt P11474); test: ATG_ERRa_TRANS: Attagene TRANS-FACTORIAL HepG2 Assay for human Estrogen-Related Receptor alpha (ERRa) (AID 2282971); settings: HepG2 Attagene TRANS reporter, ERRa transactivation
Steroid hormone receptor ERR1 (Homo sapiens), sequence (P11474 whole entry, looked up, the tested form may be a part): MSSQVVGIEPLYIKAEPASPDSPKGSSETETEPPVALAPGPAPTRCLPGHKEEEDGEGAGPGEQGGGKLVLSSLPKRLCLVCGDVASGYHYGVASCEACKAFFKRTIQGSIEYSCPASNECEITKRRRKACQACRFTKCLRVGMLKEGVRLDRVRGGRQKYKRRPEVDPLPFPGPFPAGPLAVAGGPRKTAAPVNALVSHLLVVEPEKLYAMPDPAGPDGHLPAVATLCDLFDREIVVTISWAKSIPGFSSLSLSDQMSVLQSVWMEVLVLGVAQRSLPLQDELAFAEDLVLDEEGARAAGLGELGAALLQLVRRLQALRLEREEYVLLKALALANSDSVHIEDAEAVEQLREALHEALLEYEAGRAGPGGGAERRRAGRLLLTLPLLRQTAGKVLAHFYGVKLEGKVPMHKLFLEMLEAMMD
Summary of the method: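 Signal gain relative to DMSO for an ERRa-Gal4 chimeric receptor, read as reporter mRNA by RT-PCR/capillary electrophoresis. Human HepG2 liver cells, transient multiplex reporter transfection, 24 h chemical exposure.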

Measured: AC50

c1ccc(CNc2ncnc3nc[nH]c23)cc1
inactive: [1] | [2] | [3] | [4] | [5] | [6]

Clc1ccccn1
inactive: [1] | [6]

CCC(=O)OCc1ccc(OC)cc1
inactive: [7] | [1]

CN1CCCC1
inactive: [8] | [9] | [1]

Cc1cc2nc3c(=O)[nH]c(=O)nc-3n(C[C@H](O)[C@H](O)[C@H](O)CO)c2cc1C
active: [2] 11.8 µM | [3] 24.1 µM | [10] 11 µM
inactive: [5]

C=C1CC[C@H]2C[C@@H]1C2(C)C
inactive: [8] | [7] | [9] | [2] | [3] | [11] | [12] | [4] | [5]

CCCCCCC(O)CCCCCCCCCCC(=O)OC (stereo unspecified)
inactive: [7] | [9] | [1] | [13] | [14] | [15] | [16] | [17] | [18] | [19]

O=C1NC(=O)C2CC=CCC12 (stereo unspecified)
inactive: [1] | [2] | [3] | [10] | [4] | [5]

CN(C)CCC(c1ccc(Cl)cc1)c1ccccn1 (stereo unspecified)
inactive: [14] | [15] | [16] | [17] | [18] | [19]
active: [13] 0.502 µM

CCO[Si](OCC)(OCC)c1ccccc1
inactive: [20]

O=C(O)c1nc(Cl)c(Cl)c(Cl)c1Cl
inactive: [7]

Cc1cc(C)c(S(=O)(=O)O)cc1N=Nc1cc(S(=O)(=O)O)c2ccccc2c1O
inactive: [2] | [3] | [10] | [11] | [12] | [4] | [5]

CCCCCCCCCC/C=C/C1CC(=O)OC1=O (stereo unspecified)
inactive: [7] | [13] | [14] | [15] | [16] | [17] | [18] | [19]

O=C(O)Cc1c[nH]c2ccccc12
inactive: [20] | [7] | [6]

COC(=O)c1ccccc1
inactive: [7]

CC1=NN(c2cc(Cl)c(S(=O)(=O)O)cc2Cl)C(=O)C1N=Nc1ccc(S(=O)(=O)O)cc1 (stereo unspecified)
inactive: [7] | [11] | [12] | [5]

O=C(C(=O)c1ccccc1)c1ccccc1
inactive: [20] | [13] | [14] | [15] | [16] | [17] | [18] | [19]

c1cc[c]([Bi]([c]2ccccc2)[c]2ccccc2)cc1
active: [8] 6.83 µM

COCCCN
inactive: [8]

O=C(O)/C=C/C(=O)O
inactive: [2] | [3] | [4] | [5] | [6]

CN(C)CCCN1c2ccccc2CCc2ccc(Cl)cc21
inactive: [7] | [6]

CC/C=C\CCCCCO
inactive: [20]

CC=CC(=O)O
inactive: [20] | [9] | [1]

CCCCn1cc[n+](C)c1
inactive: [7]
